Cy5 interf NS3h = enhances or quenches Cy5 fluorescence in NS3h assay. Cy5-dT15 DNA with NS3h, fluorescence interference; actives lie on both sides; signal over control mean, under 1 quenches. fluorescence interference ratio at 100 µM. 16,000 compounds, 6% hits. AID 720488;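 active = compound fluorescence over control fluorescence at most 0.8, a quencher, or at least a set upper limit, an enhancer; inactive = ratio between 0.8 and the set upper limit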
HCV NS3h FP = hepatitis C NS3 helicase inhibition, primary screen | 16,000 compounds, 1.6% hits | NS3h Cy5-dT15 DNA binding, fluorescence polarization | inhibition, % at 100 µM | AID 687043;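 active = inhibition above the average over every tested compound plus 3 SD, cut at about 40% in these data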
NS3h confirm = confirmation of hepatitis C virus NS3 helicase inhibitors; inhibition, % at 100 µM; 240 compounds, 20% hits; AID 720485; shares compounds with HCV NS3h FP; NS3h binding to Cy5-dT15 DNA, fluorescence polarization;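 active = percent inhibition of 50% or more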
SSB FP counter = counter-screen for HCV NS3 helicase inhibitors: E. coli SSB binding; shares compounds with HCV NS3h FP; E. coli SSB binding Cy5-dT15, fluorescence polarization; inhibition, % at 100 µM; 240 compounds, 40% hits; AID 720486;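 active = inhibition of at least 50%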;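 also: displacers lower Cy5 polarization so higher inhibition means more SSB displaced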
Target sequence (P0AGE0 whole entry, looked up): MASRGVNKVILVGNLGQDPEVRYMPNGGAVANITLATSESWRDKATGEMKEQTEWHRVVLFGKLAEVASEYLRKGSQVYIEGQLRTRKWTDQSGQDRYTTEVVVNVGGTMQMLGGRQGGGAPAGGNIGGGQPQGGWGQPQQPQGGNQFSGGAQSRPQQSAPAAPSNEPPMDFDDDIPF
Cy5 SSB fluor CB = enhances or quenches Cy5-DNA fluorescence with E. coli SSB | shares compounds with HCV NS3h FP | Cy5-dT15/E. coli SSB fluorescence interference; actives lie on both sides | fluorescence interference ratio at 100 µM | 240 compounds, 8% hits | AID 720487;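 active = fluorescence interference ratio at or above 1.2, signal boosting, or at or below 0.8, signal quenching; inactive = ratio between 0.8 and 1.2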;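 also: ratio of compound well signal to mean negative control signal so 1 means no effect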
Cy5 interf conf = Cy5 fluorescence interference, confirmation counter-screen; shares compounds with HCV NS3h FP; fluorescence interference ratio at 100 µM, hits read low; Cy5-dT15 DNA/NS3h fluorescence interference counterscreen; 240 compounds, 44% hits;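 active = fluorescence interference ratio at or below 0.8 quencher or at or above a set limitenhancer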;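 also: ratio of compound fluorescence to mean of negative controls so 1 means no interference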
Active calls of the source: *; . = no result shown. This is a sample that favours compounds with a hit; in the whole collection about 6.9% have one here.

SMILES	Cy5 interf NS3h	HCV NS3h FP	NS3h confirm	SSB FP counter	Cy5 SSB fluor CB	Cy5 interf conf
CCOC(=O)c1c(NC(=O)COc2c(C)cc(C)cc2C)sc(C(=O)Nc2ccccc2)c1C	0.96	3	.	.	.	.
CCOc1ccc(C(=O)Nc2cc(OC)ccc2OC)cc1[N+](=O)[O-]	1.1	89*	16	13	0.93	0.94
Cc1ccc(N2NC(=O)/C(=C/c3ccc(C)c([N+](=O)[O-])c3)C2=O)cc1Cl	0.93	28	.	.	.	.
COc1ccccc1/C=N\N=C1/NC(=O)C(CC(=O)Nc2cccc(C)c2C)S1 (stereo not given)	1	15	.	.	.	.
O=C(CCCN1C(=O)/C(=C\c2cccc(Br)c2)SC1=S)Nc1ccc(C(=O)O)cc1	0.99	30	25	4	0.97	0.97
O=C1C(=C/C(Br)=C/c2ccccc2)SC(=S)N1Cc1ccccc1	1.1	8	.	.	.	.
Cn1c2ccc(CC(N)=O)cc2c2cc(CC(N)=O)ccc21	1.2	44*	2	8	1.1	0.84
O=C1C=CC(=O)N1c1ccc(Br)cc1[N+](=O)[O-]	0.95	79*	70*	8	0.94	0.92
COc1ccc(Cl)cc1C(=O)Nc1cccc(-c2nc3cc(C)c(C)cc3o2)c1	0.95	-17	.	.	.	.
COc1cc(OC)c(/C=C2\SC(=S)NC2=O)cc1Br	1.2	5	.	.	.	.
CC(=O)C(Sc1ccc(C)cc1)C(=O)c1ccccc1 (stereo not given)	0.99	-5	.	.	.	.
COc1ccc(/C=C2/SC(=O)N(CC(=O)Nc3ccc(C)c(C)c3)C2=O)cc1OC	0.98	-16	.	.	.	.
O=c1[nH]c(=O)n(-c2ccc(Br)cc2)c(O)c1C=C1C=CC=N1	0.83	-2	.	.	.	.
O=C(O)Cc1c[nH]c2ccc(O)cc12	0.81	90*	78*	110*	0.88	0.91
COc1ccccc1NC(=O)c1ccc(Cl)cc1Cl	0.99	14	.	.	.	.
Cc1ccc(OCC(=O)n2cnnc2N)cc1	0.86	-4	.	.	.	.
CCC(=O)Oc1cc2oc(CC)c(-c3nc(C)cs3)c(=O)c2cc1CC	0.91	18	.	.	.	.
COc1ccc(-c2cc(-c3ccccc3)n[nH]2)c(O)c1	1.3*	43*	7	11	0.93	0.73*
CCOc1ccc(/C=N\N=C2\C(=O)Nc3ccccc32)cc1	0.96	-10	.	.	.	.
CCCC(C(=O)O)N1C(=O)/C(=C\c2ccc(-c3ccc([N+](=O)[O-])cc3)o2)SC1=S (stereo not given)	0.86	84*	8	54*	0.82	0.71*
Cc1cc(=O)n2[nH]c(-c3cccc(F)c3)cc2n1	1.1	-8	.	.	.	.
Cc1ccc(C(=O)N/C(=C\c2ccccc2F)c2nc(=S)[nH][nH]2)cc1	0.88	7	.	.	.	.
CCc1c(C)c(C#N)c2nc3ccccc3n2c1Nc1ccc(O)cc1	1.1	26	.	.	.	.
O=C1NC(=S)S/C1=C/c1ccc(-c2cccc(C(=O)O)c2)o1	0.98	67*	62*	99*	0.81	0.79*
COc1cc(/C=C2\SC(NC(C)=O)=NC2=O)cc(Br)c1OC	1.1	12	.	.	.	.
SMILES	Cy5 interf NS3h	HCV NS3h FP	NS3h confirm	SSB FP counter	Cy5 SSB fluor CB	Cy5 interf conf
CC1=C/C(=N/N=C2\NC(=O)C(CC(=O)Nc3ccc(C(=O)O)cc3)S2)CC(C)(C)C1 (stereo not given)	1.1	89*	62*	95*	0.89	0.75*
CC(Oc1ccc(Br)cc1)C(=O)N/N=C\c1ccccc1O (stereo not given)	1	4	.	.	.	.
O=C(Nc1ccc(Cl)cn1)S(=O)(=O)c1ccccc1	1	4	.	.	.	.
COc1ccc(OCC(=O)Nc2cccc(C(C)=O)c2)cc1	1.1	5	.	.	.	.
COc1cc(CN2CCN(Cc3ccc(F)cc3)CC2)cc(OC)c1OC	0.99	-9	.	.	.	.
Cc1ccc(S(=O)(=O)N=C2C=CC(=O)C(Br)=C2)cc1	0.94	28	.	.	.	.
O=C(/C=C/c1ccccc1)Nc1ccccc1I	0.96	12	.	.	.	.
COC(=O)c1cc(C(=O)Nc2ccccc2C(N)=O)cc([N+](=O)[O-])c1	0.96	6	.	.	.	.
Cc1ccccc1NC(=O)C(=O)NCCCOC(C)C	1	4	.	.	.	.
O=C1NC(=S)NC(=O)C1=Cc1ccccc1OCc1ccccc1Cl	0.97	27	.	.	.	.
O=C1C(=Cc2ccccc2F)C(=O)c2ccccc21	0.99	61*	37	10	0.96	0.74*
CCCOc1ccc(C(=O)Nc2ccc(O)c(-c3nc4ccccc4s3)c2)cc1	1.1	-10	.	.	.	.
